NALP1 inh – inhibitors of NALP1 inflammasome in yeast; S. cerevisiae NALP1/ASC/caspase-1 growth, X-gal OD620, 72 h; inhibition, % at 10 µM; 0.61% of 280,000 active; AID 2071; in the data active means inhibition mostly above about 24%, no sharp cut-off; inactive means mostly below about 32%
NLRP3 yeast inh – inhibitors of NALP3 inflammasome in yeast. inhibition, % at 10 µM. Yeast reconstituted NLRP3/ASC/caspase-1, beta-gal luminescence, 24 h. 0.39% of 330,000 active. AID 2825;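 active means inhibition of 50% or more; inactive means inhibition below 50%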;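 further: plate controls were induced DMSO wells for no effect and uninduced yeast grown without galactose for full effect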
PolyA inhibitor – inhibitors of polyadenylation in S. cerevisiae; S. cerevisiae SKY197-pL101 polyadenylation reporter, beta-gal luminescence; efflux-impaired pdr1/pdr3 knockout yeast; score 100 = 6 SD above DMSO; activity score, % at 12 µM; 0.02% of 300,000 active; AID 1875;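 active means lowest replicate activity score at least 50, where 100 means six control SD above control mean; inconclusive means lowest score under 50 but half or more replicates reach 50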;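 further: yeast exposed to compound for 9 h at 30 °C; higher score means more reporter readthrough which indicates perturbed polyadenylation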
SUMO Mot1 rescue – inhibitors of SUMOylation pathway: yeast Mot1-301 growth rescue; S. cerevisiae Mot1-301 growth rescue, ATP luminescence, 38.5C; percent above DMSO median, 100 means doubled; growth rescue, % at 18.8 µM; 1% of 320,000 active;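 active means every valid replicate shows activation above 250% relative to neutral control wells; inactive means the rest, any valid replicate at or below 250%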;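 further: OY570 slx delta 5 strain wells were the positive control but not used for scaling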
NALP3 yeast conf – confirmation of NALP3 inhibitors in yeast | shares compounds with NLRP3 yeast inh | yeast expressing human NALP3, luminescence | inhibition, % at 10 µM | 81% of 1,300 active; in the data active means inhibition above about 48%
Casp1-ASC yeast – caspase-1-ASC yeast counter-screen hit | shares compounds with NLRP3 yeast inh | yeast expressing Caspase-1-ASC, luminescence counter screen | inhibition, % at 10 µM | 66% of 1,000 active | AID 488784
NALP3 yeast rt – yeast NALP3 inhibition, confirmed on retest | 53% of 1,000 active | yeast expressing human NALP3, luminescence read-out | AID 488794 | shares compounds with NLRP3 yeast inh | inhibition, % at 10 µM
Active calls of the source: *; ? = inconclusive; · = no result given. Shown are actives, neighbours in structure and some others; about 1.8% of the full set was active somewhere. Unless noted, no stated cut-off is given here; in the data, active means inhibition above about 50%; inactive means the rest.

SMILES	NALP1 inh	NLRP3 yeast inh	PolyA inhibitor	SUMO Mot1 rescue	NALP3 yeast conf	Casp1-ASC yeast	NALP3 yeast rt
COc1ccccc1C(C)NS(=O)(=O)c1ccc(Cl)nc1 (stereo unspecified)	·	18.8	-7.2	112.9	·	·	·
CCC(C)NC(=O)C1CCN(S(=O)(=O)c2cccs2)CC1 (stereo unspecified)	-5.7	0.9	-11.2	20.6	·	·	·
Cc1ccc(-n2ncc(C(=O)NCc3ccc4c(c3)OCO4)c2NC(=O)c2ccco2)cc1C	8.8	8.6	9.9	0.8	·	·	·
COc1ccc(CCn2c(C3CCCCC3)nc3c(c(=O)c4ccccc4n3C)c2=O)cc1OC	-3.8	64.1*	28.6	-1.7	84.5*	44.0	49.9
COc1ccc2cc3cc(C(=O)NCCN4CCN(c5ccccc5F)CC4)oc3nc2c1	-3.7	53.1*	20.9	-8.9	16.0	·	·
O=S(=O)(Nc1ccc(Cl)cc1)c1cccc2nsnc12	4.9	9.5	-11.2	-20.8	·	·	·
O=S(=O)(c1cccs1)N1CCN(c2ccc(Cl)cc2)CC1	32.7	58.5*	9.2	-5.1	63.3*	46.2	37.4
COc1ccc(C(=O)NN/C(C)=C/C(=O)C(F)(F)C(F)(F)C(F)(F)F)cc1	40.9	56.7*	11.7	-0.1	45.0*	40.1	30.8
COc1ccc(C(=O)Nc2nc3ccccc3[nH]2)cc1	6.1	50.5*	23.1	95.0	80.8*	59.8*	48.2
Cc1csc(=NC(=O)c2ccccc2)n1C	2.0	61.6*	40.0	157.9	74.8*	73.2*	68.5*
CS(=O)(=O)NCc1nnc(SCc2c(F)cccc2Cl)o1	-19.1	9.6	0.6	-11.4	·	·	·
CSCc1c(C(=O)OCC(=O)c2ccc[nH]2)oc2ccccc12	·	51.0*	·	·	67.5*	55.3*	41.5
CC(C)(C)CC(C)(C)NC(=O)c1ccc2snnc2c1	·	29.1	0.6	0.2	·	·	·
Cc1ccc(C(=O)c2no[n+]([O-])c2C(=O)c2ccc(C)cc2)cc1	91.3	58.9*	99.6*	0.8	62.6*	71.7*	51.8*
O=C1C=C(c2ccc(Br)c3ccccc23)C[C@@H](c2ccc3c(c2)OCO3)C1	·	16.5	·	-9.1	·	·	·
CCOc1cc(/C=C2\NC(=O)NC2=O)cc([N+](=O)[O-])c1O	·	-26.2	-1.8	-1.5	·	·	·
N#C/C(C(N)=O)=c1/ccc2c(c1)N1C3=C(CCCC3)CC3CCCCC31N=2 (stereo unspecified)	7.4	57.4*	-19.4	-53.9	14.5	·	·
Cc1c(/C=N/O)c2ccccn2c1C(=O)c1ccc(F)cc1	28.2	61.9*	?	10.1	76.8*	48.5	44.3
O=C(c1cc(-c2ccccc2)nc2ccccc12)N1CCOCC1	25.4	10.4	18.9	79.7	·	·	·
O=C(Sc1cccc2cccnc12)c1ccccc1Br	29.3	65.9*	-39.1	-7.9	63.7*	·	·
O=C(c1cc(Br)c(Br)s1)N1CCN(C/C=C/c2ccccc2)CC1	23.5	25.7	-49.4	-3.2	·	·	·
N#Cc1cnc(SCC(=O)N2CCCCC2)nc1N	·	·	2.7	-1.2	·	·	·
COc1cc(C(=O)NCC(=O)Nc2c(C)cccc2C)ccc1OCc1ccccc1	·	16.5	·	4.3	·	·	·
Cc1ccc(C(=O)Nc2cccc([N+](=O)[O-])c2)cc1S(=O)(=O)Nc1ccc(NC(=O)c2ccccc2)cc1	15.0	23.3	-7.6	-14.3	·	·	·
C(=C\n1nnc2ccccc21)/c1ccccn1	·	53.1*	-6.8	9.5	71.4*	36.9	·
SMILES	NALP1 inh	NLRP3 yeast inh	PolyA inhibitor	SUMO Mot1 rescue	NALP3 yeast conf	Casp1-ASC yeast	NALP3 yeast rt
Cn1c(C(=O)N2CCCc3ccccc32)cc2sccc21	-1.7	51.3*	-3.2	-8.3	64.2*	39.8	35.2
COC(=O)N/N=C/c1ccc(OCCSc2ccc(Cl)cc2)c(OC)c1	31.4	-5.0	2.6	64.6	·	·	·
COc1cccc2cc(C(=O)c3ccccc3)oc12	-9.1	50.1*	-39.7	-1.3	33.8	·	·
COC(CNC(=O)C(=O)NCC1OCCN1C(=O)c1ccc(Cl)cc1)OC (stereo unspecified)	24.6	1.7	-17.0	7.4	·	·	·
CC(C)c1ccc(OCC(=O)N2CCN(c3ccccn3)CC2)c(Br)c1	9.5	28.6	-4.8	-12.5	·	·	·
O=C(/C=C/c1cccs1)N1CCc2ccccc21	42.7	51.7*	-15.1	4.0	22.6	·	·
CCCc1ccc(C(=O)NNc2cc(Cl)ccc2Cl)cc1	5.8	57.0*	-47.5	28.6	53.8*	55.6*	49.0

Screening data from PubChem.
